Source: PubChem BioAssay
Calls of active or inactive are those of the source.

What follows are compounds tested against Luciferin 4-monooxygenase (Photinus pyralis) (UniProt P08659) (assay: inhibition of purified Photinus pyralis luciferase – biochemical, luminescence, purified enzyme, 2006 set, primary screen (AID 1141;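 further: cell-free assay with purified firefly luciferase at 100 ng per well in PBS; test concentration not given here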)). Conditions: purified firefly luciferase, SteadyGlo luminescence, 30 min; higher = more signal, called active from +8 up or from −8 down.
Chain of Luciferin 4-monooxygenase (Photinus pyralis) (P08659 whole entry, looked up): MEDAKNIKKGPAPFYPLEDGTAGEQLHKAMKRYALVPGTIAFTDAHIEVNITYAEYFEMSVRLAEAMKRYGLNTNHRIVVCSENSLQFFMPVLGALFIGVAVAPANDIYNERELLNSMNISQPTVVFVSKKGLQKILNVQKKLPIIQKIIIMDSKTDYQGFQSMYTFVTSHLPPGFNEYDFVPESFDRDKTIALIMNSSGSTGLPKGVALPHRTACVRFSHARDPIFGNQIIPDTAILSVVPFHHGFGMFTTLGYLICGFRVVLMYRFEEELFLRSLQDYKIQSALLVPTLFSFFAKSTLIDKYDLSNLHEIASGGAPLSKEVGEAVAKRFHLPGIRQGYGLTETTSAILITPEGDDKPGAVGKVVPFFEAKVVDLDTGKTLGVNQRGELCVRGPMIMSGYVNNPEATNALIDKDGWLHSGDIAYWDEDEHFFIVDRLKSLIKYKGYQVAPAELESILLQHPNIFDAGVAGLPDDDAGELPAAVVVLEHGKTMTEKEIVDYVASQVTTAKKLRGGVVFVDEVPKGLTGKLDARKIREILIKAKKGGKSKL

| SMILES | z-score |
| --- | --- |
| COCC(=C=CC[C@@H](O)c1ccc(CO)o1)CCO | -0.877 (inactive) |
| CC(C)N1C(=O)c2ccccc2[C@@H](C(=O)NCCCN(C)C)[C@@H]1c1ccc(CO)cc1 | 0.571 (inactive) |
| C=C[C@@H](COC(C)=O)N(Cc1ccc([N+](=O)[O-])cc1)S(=O)(=O)c1ccc(Br)cc1 | -1.19 (inactive) |
| CC(C)C(=C=CC[C@@H](O)c1ccccc1OCCO)C[C@@H](O)c1ccccn1 | -0.623 (inactive) |
| C=CCNC(=O)[C@@H]1[C@H]2C(=O)O[C@H](c3ccccc3)[C@H](c3ccccc3)N2[C@H](c2ccc(O)cc2)[C@@]12C(=O)N(C(=O)OCCOC)c1ccccc12 | -0.355 (inactive) |
| CC(C)(C)OC(=O)CC[C@@]1(C(=O)NCCN2CCOCC2)N=C(c2ccc(OCCCO)cc2)O[C@@H]1c1ccccc1 | -1.66 (inactive) |
| N#Cc1ccc(NN2C(C(O)C3CCCCC3)C=CC3C(=O)N(c4ccccc4)C(=O)C32)cc1 (stereo not given) | -0.394 (inactive) |
| C=CCN1C(=O)[C@]2(O[C@H](CCO)[C@@H]([Si](C)(C)c3ccc(OC)cc3)[C@@H]2C)c2cc(NC(=O)[C@H](C)O)ccc21 | -0.181 (inactive) |
| O=C1O[C@H](c2ccccc2)[C@H](c2ccccc2)N2[C@H]1[C@@H](C(=O)N1CCN(c3ncccn3)CC1)[C@]1(C(=O)Nc3ccccc31)[C@H]2c1ccc(OCCO)cc1 | 0.546 (inactive) |
| O=C1OCCC/C=C\[C@H]2OC34C=CCN(Cn5nnc6ccccc65)C(=O)[C@H]3N(CCCCCO)C(=O)[C@@H]4C12 (stereo not given in full) | 0.786 (inactive) |
| COc1cc2c(cc1OC)CN(C(=O)[C@@H]1[C@H]3C(=O)O[C@H](c4ccccc4)[C@H](c4ccccc4)N3[C@H](c3ccccc3OCCO)[C@@]13C(=O)Nc1ccc(C#CCNC(N)=O)cc13)CC2 | -1.64 (inactive) |
| COC(=O)[C@@]1(Cc2ccccc2)[C@H]2c3cc(C(=O)N4CCCC4)n(C)c3C[C@H]2CN1C(=O)c1ccccc1 | 0.271 (inactive) |
| O=C1O[C@H](c2ccccc2)[C@H](c2ccccc2)N2[C@H]1[C@@H](C(=O)Nc1nc3ccccc3s1)[C@]1(C(=O)Nc3ccccc31)[C@H]2c1ccc(O)cc1 | -0.647 (inactive) |
| CCN(CC)c1ccc(N2CC=CC34O[C@@H]5C=CCCOC(=O)C5[C@H]3C(=O)N(CCCCCO)[C@@H]4C2=O)cc1 (stereo not given in full) | -1.29 (inactive) |
| COCCOC(=O)N1C(=O)[C@@]2(c3cc(C#CCC(C(=O)OC)C(=O)OC)ccc31)[C@H](c1ccc(O)cc1)N1[C@H](c3ccccc3)[C@H](c3ccccc3)OC(=O)[C@H]1[C@@H]2C(N)=O | -0.78 (inactive) |
| NC(=O)NCC#Cc1ccc2c(c1)[C@]1(C(=O)N2)[C@H](C(=O)N2CCCCCCC2)[C@H]2C(=O)O[C@H](c3ccccc3)[C@H](c3ccccc3)N2[C@@H]1c1ccc(OCCO)cc1 | -0.551 (inactive) |
| CC(C)N1CC=CC23O[C@@H]4C=CCOC(=O)[C@@H]4[C@H]2C(=O)N(CCO)[C@@H]3C1=O (stereo not given in full) | -0.0322 (inactive) |
| COc1ccc(CCNC(=O)[C@@]2(c3ccc([N+](=O)[O-])cc3)CC(=O)N(CC34CC5CC(CC(C5)C3)C4)[C@@H]2c2ccc(CO)cc2)cc1 | 0.41 (inactive) |

| SMILES | z-score |
| --- | --- |
| COCCOC(=O)N1C(=O)[C@@]2(c3ccccc31)[C@H](C(=O)NC[C@H](O)c1ccccc1)[C@H]1C(=O)O[C@H](c3ccccc3)[C@H](c3ccccc3)N1[C@@H]2c1ccc(OCCO)cc1 | 0.888 (inactive) |
| COc1ccc(C(O)C2C=CC3C(=O)NC(=O)C3N2Nc2ccccn2)cc1OCc1ccccc1 (stereo not given) | 0.24 (inactive) |
| COCCOC(=O)N1C(=O)[C@@]2(c3cc(C#CC4=CCCCC4)ccc31)[C@H](C(=O)NC[C@H](O)c1ccccc1)[C@H]1C(=O)O[C@H](c3ccccc3)[C@H](c3ccccc3)N1[C@@H]2c1ccc(O)cc1 | -1.31 (inactive) |
| COc1ccc([Si](C)(C)[C@@H]2[C@@H](CCn3cc([C@H](O)c4ccccc4)nn3)O[C@]3(C(=O)N(Cc4ccc(N5C(=O)c6cccc7cccc5c67)cc4)c4ccccc43)[C@H]2C)cc1 | -0.303 (inactive) |
| [N-]=[N+]=NCc1ccccc1C[C@]1(C(=O)O)N=C(c2ccc(OCCCO)cc2)O[C@H]1c1ccccc1CN=[N+]=[N-] | -1.49 (inactive) |
| CC(C)NC(=O)[C@@H]1c2ccccc2C(=O)N(Cc2ccccc2)[C@H]1c1ccc(CO)cc1 | 0.413 (inactive) |
| COCCOC(=O)N1C(=O)[C@@]2(c3cc(C#CCNC(N)=O)ccc31)[C@H](c1ccccc1OCCO)N1[C@H](c3ccccc3)[C@H](c3ccccc3)OC(=O)[C@H]1[C@@H]2C(N)=O | -0.868 (inactive) |
| O=C1C2C=CC(C(O)c3ccc(B(O)O)cc3)N(Nc3ccccc3)C2C(=O)N1c1ccccc1 (stereo not given) | -0.331 (inactive) |
| COC(=O)[C@@]1(Cc2ccc(F)cc2)[C@H]2c3cc(C(=O)N(C)C)n(CCc4ccccn4)c3C[C@H]2CN1C(=O)c1ccccc1 | 2.76 (inactive) |
| Cc1ccc(S[C@]2(C(=O)NC3CC3)CC(=O)N(Cc3ccccc3)[C@@H]2c2ccc(CO)cc2)cc1 | -0.585 (inactive) |
| O=C1C2C=CC(C(O)c3ccc(F)cc3)N(Nc3ccccc3)C2C(=O)N1c1ccccc1 (stereo not given) | 0.165 (inactive) |
| Cc1cc(C)c(C(O)C2C=CC3C(=O)N(C)C(=O)C3N2Nc2ccccc2)c(C)c1 (stereo not given) | 0.568 (inactive) |
| [N-]=[N+]=NCc1ccccc1C[C@]1(C(=O)NCCN2CCOCC2)N=C(c2ccc(OCCCO)cc2)O[C@H]1c1ccccc1N=[N+]=[N-] | -7.78 (inactive) |
| O=C(OCCF)C1=CCC(c2cccc(Cl)c2)O1 (stereo not given) | 0.08 (inactive) |
| [N-]=[N+]=NCc1ccccc1C[C@]1(C(=O)NCC(O)CO)N=C(c2ccc(OCCCO)cc2)O[C@H]1c1ccccc1N=[N+]=[N-] (stereo not given in full) | -6.49 (inactive) |
| COCC1=C2[C@@H](CCc3ccccc3)OB(O)C[C@@H]2[C@@H]2C(=O)N(Cc3ccccc3)C(=O)[C@@H]2C1 | -0.683 (inactive) |
| [N-]=[N+]=Nc1ccccc1[C@H]1OC(c2ccc(OCCCO)cc2)=N[C@@]1(CCS(=O)(=O)c1ccccc1)C(=O)O | -12.4 (active) |
